# Beta apoptosis: beta cell apoptosis inhibition. 300,000 tested, 0.8% active. INS-1E cytokine-induced death, ATP luminescence, 48 h; percent of positive-control rescue, neutral wells zero. protection from apoptosis, % (no concentration beside the values);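 active = Every replicate reaches about 75%, or at least half do and their mean reaches it too, limit read from the data; inconclusive = At least half of replicates reach the limit but their mean does not; inactive = Under half of replicates reach the limit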;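 note: 0% = cytokine-treated negative control wells and 100% = positive control rescue; higher means more ATP so stronger rescue from cytokine killing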
# Mdm2-MdmX inh: human Mdm2/MdmX binding inhibition. O15151+Q00987. SaOS-2 split-luciferase Mdm2/MdmX complementation, luminescence. inhibition, % at 8 µM. 330,000 tested, 3% active. AID 485346;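 active = inhibition of at least 50% at 8 µM in the primary screen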
# Target sequence (O15151 whole entry, looked up): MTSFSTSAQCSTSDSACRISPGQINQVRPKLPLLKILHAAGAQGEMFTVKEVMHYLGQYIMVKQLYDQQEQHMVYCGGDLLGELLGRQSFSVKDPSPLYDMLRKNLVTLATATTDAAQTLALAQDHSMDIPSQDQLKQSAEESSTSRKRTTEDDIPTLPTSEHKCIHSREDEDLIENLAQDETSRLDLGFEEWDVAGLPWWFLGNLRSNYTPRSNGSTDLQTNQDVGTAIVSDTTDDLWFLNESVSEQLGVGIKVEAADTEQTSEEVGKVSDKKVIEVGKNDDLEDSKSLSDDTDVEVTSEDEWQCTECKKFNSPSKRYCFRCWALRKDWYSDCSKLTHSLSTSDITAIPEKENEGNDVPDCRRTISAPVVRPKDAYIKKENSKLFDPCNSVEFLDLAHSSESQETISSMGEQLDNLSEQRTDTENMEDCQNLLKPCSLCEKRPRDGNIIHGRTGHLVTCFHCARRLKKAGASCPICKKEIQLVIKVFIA
# Target sequence (Q00987 whole entry, looked up): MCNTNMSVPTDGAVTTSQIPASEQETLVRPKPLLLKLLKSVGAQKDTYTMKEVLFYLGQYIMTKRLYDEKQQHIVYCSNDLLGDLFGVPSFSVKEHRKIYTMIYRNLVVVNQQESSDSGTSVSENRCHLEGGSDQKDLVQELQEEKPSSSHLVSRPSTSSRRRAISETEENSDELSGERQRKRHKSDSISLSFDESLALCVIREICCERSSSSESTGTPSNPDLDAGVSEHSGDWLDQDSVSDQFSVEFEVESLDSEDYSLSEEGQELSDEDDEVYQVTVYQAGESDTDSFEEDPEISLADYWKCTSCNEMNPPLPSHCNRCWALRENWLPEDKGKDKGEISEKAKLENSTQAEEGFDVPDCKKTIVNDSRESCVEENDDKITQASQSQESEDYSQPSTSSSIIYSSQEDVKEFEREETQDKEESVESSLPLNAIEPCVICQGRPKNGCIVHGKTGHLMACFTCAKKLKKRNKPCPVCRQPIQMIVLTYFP
# Shn3 3UTR inh: inhibitors of Schnurri-3 3'UTR reporter in osteoblasts. Clone20 osteoblast Shn3 3'UTR firefly luciferase, 24 h. inhibition, % at 12.5 µM. 360,000 tested, 0.52% active;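 active = mean inhibition of at least 75% with every replicate also reaching 75%; inconclusive = mean inhibition at least 75% but some replicate below; inactive = mean inhibition below 75%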;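 note: 0% = median of neutral control wells and 100% = pilot-screen positive control compound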
# Gli-Sufu block: antagonists of Gli-Sufu signaling. Sufu-KO-LIGHT fibroblasts, Gli luciferase reporter luminescence. inhibition, % at 5 µM. 340,000 tested, 0.74% active;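 active = inhibition above about 55%, limit read from the data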;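 note: 0% = DMSO-treated cells and 100% = wells with medium but no cells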
# CSC inhib: cancer stem cell inhibition | AID 2717 | inhibition, % at 7.5 µM | cancer stem cell-like cells viability, luminescence | 300,000 tested, 1.1% active; in the data active = inhibition above about 75%; inconclusive = no clear call, values can overlap the other calls; tested in HMLE shEcad cells
# PAX8 reporter: inhibitors of PAX8 transcriptional activity in RMG-I cells; RMG-I TPO-luciferase reporter, SteadyGlo, 24 h; inhibition, % at 12.6 µM; 360,000 tested, 1.2% active; AID 652154;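 active = mean replicate inhibition at least 60% with every replicate also reaching 60%; inconclusive = only one of the two criteria is met; inactive = mean below 60% and not all replicates reaching 60%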;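 note: luciferase light reporting Pax8 driven TPO promoter activity; plate controls were median of neutral control wells for no effect and mitoxantrone controls for full effect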
# Gli-Sufu confirm: Gli-SUFU antagonism confirmation, single concentration | shares compounds with Gli-Sufu block | Sufu-KO-LIGHT cells, Gli luciferase reporter, luminescence | inhibition, % at 5 µM | 2,500 tested, 40% active | AID 602428;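 active = mean inhibition at 5 µM reaching about 45%, limit read from the data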;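 note: plate controls were DMSO-treated cells for no effect and wells lacking cells for full effect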
# SufuKO cytotox: counter-screen for Gli-SUFU antagonists: cytotoxicity; 2,500 tested, 32% active; cytotoxicity, % at 5 µM; Sufu-KO-LIGHT cells cytotoxicity, ATP luminescence; shares compounds with Gli-Sufu block;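 active = mean cytotoxicity at 5 µM above about 25%, limit read from the data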;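 note: cells exposed to compound overnight for roughly 16 to 18 hours; plate controls were DMSO wells with cells for no effect and medium without cells for full effect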
# Wnt3a counter: counter-screen for Gli-SUFU antagonists: Wnt3a reporter inhibition. shares compounds with Gli-Sufu block. Wnt-LIGHT cells, Wnt3a-driven luciferase reporter, luminescence. inhibition, % at 6.25 µM. 2,500 tested, 20% active;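 active = mean inhibition above about 25%, limit read from the data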
# An asterisk follows results filed as active; ? = inconclusive; / = no result given. Most compounds without a hit are left out; they make up all but 4% or so of the library.
SMILES,Beta apoptosis,Mdm2-MdmX inh,Shn3 3UTR inh,Gli-Sufu block,CSC inhib,PAX8 reporter,Gli-Sufu confirm,SufuKO cytotox,Wnt3a counter
COc1ccc(CNC(=O)C(c2ccco2)N(Cc2ccccc2)C(=O)Cc2cccs2)cc1 (stereo not drawn),0,1,8,0,3,22,/,/,/
CCOc1ccc2[nH]c3c(N4CCN(C(=O)c5ccco5)CC4)ncnc3c2c1,1,-5,14,60*,2,18,50*,19,-78
CN(C)c1ccc(-c2n(C)c3ccccc3[n+]2C)cc1,/,9,74,80*,/,/,82*,36*,27*
CS(=O)(=O)Nc1ccc2c(c1)[C@@H]1C[C@H](CC(=O)NCc3cccnc3)O[C@@H](CO)[C@@H]1O2,/,/,/,/,/,-15,/,/,/
COc1cc2c(cc1OC)C(CSc1ccccc1C(=O)O)=NC(C)(C)C2,1,22,-8,7,-12,28,/,/,/
COCCNC(=O)CSc1cc(=O)n(C)c2cc(Cl)ccc12,2,13,2,-4,-13,4,/,/,/
COc1ccc(N2CC(C(=O)N/N=C/c3ccc([N+](=O)[O-])cc3)CC2=O)cc1 (stereo not drawn),7,-5,2,-6,19,8,/,/,/
CCCNC(=O)C[C@H]1CC[C@@H]2[C@H](COc3ccc(NC(=O)CCC)cc3C(=O)N2C)O1,/,/,/,/,/,13,/,/,/
C[C@@H]1CCCCO[C@@H](CN(C)C(=O)Nc2ccc(C(F)(F)F)cc2)[C@H](C)CN([C@@H](C)CO)C(=O)c2cc(NC(=O)NC3CCCCC3)ccc2O1,/,/,/,/,/,32,/,/,/
CCOC(=O)N1CCN(c2ncnc3c2[nH]c2ccc(F)cc23)CC1,76*,5,/,76*,3,34,75*,27*,-6
CN(C)C1=NC[C@H](Cc2ccccc2)N1CCCCc1ccccc1,10,19,84,54,10,-15,38,29*,-18
CCOC(=O)C1(CCc2ccccc2)CCN(Cc2cccc3nccnc23)CC1,12,10,66,55,-1,4,30,4,-58
N#Cc1cccnc1N1CCN(C(=O)c2ccc3c(c2)S(=O)(=O)c2ccccc2C3=O)CC1,-1,-9,1,50,-5,-2,26,2,-10
CN1/C(=C\P(=O)(N(C)C)N(C)C)C(C)(C)c2ccccc21,87*,5,?,76*,0,/,70*,30*,29*
COCCN(Cc1cn(C)nc1-c1ccc(Oc2ccccc2)cc1)C(C)C,/,24,7,57*,/,1,17,15,-61
O=c1c2ccccc2sc2c(CO)ccc(NCCN3CCCCC3)c12,/,/,-7,53,/,47,41,20,-155
Cc1nn(C(C)(C)C)c(OC(=O)c2ccco2)c1Sc1ccccc1,-3,26,-12,92*,-1,11,36,4,0
N#Cc1ccc(Sc2nc3ccccc3[nH]2)cc1C#N,-7,15,10,92*,16,8,24,-5,-1
COc1ccc(CN(C)C[C@@H]2Oc3c(NC(=O)NC4CCCCC4)cccc3C(=O)N([C@@H](C)CO)C[C@@H]2C)cc1,/,/,/,/,/,-1,/,/,/
COc1ccc(N(CC(=O)NCCC2=CCCCC2)S(=O)(=O)c2ccccc2)cc1,5,-20,-20,57*,-5,24,22,21,-23
CCOc1ccc(-n2c(-c3ccc(Br)cc3)c[n+]3c2CCCCC3)cc1,118*,16,73,86*,-9,95*,88*,46*,23
COc1ccc(-c2c[n+]3c(n2-c2ccccc2)SCC3)cc1,/,41,/,76*,-4,7,80*,25*,42*
CN(C)S(=O)(=O)c1ccc(Cl)c(C(=O)Nc2nc3ccccc3[nH]2)c1,0,-24,1,1,-8,18,/,/,/
C[C@H]1CCCCO[C@H](CN(C)C(=O)c2ccccc2)[C@@H](C)CN([C@@H](C)CO)C(=O)c2cc(NC(=O)Nc3ccc(F)cc3)ccc2O1,/,/,/,/,/,4,/,/,/
CCOc1ccc(NC(=O)CCNC(=O)C2CCN(S(=O)(=O)c3ccccc3)CC2)cc1,/,3,14,57*,-24,3,14,26*,-26
SMILES,Beta apoptosis,Mdm2-MdmX inh,Shn3 3UTR inh,Gli-Sufu block,CSC inhib,PAX8 reporter,Gli-Sufu confirm,SufuKO cytotox,Wnt3a counter
C[C@@H](NCCc1ccc(O)cc1)[C@@H](O)c1ccc(O)cc1,-2,-10,8,31,-14,-4,/,/,/
Cc1ccc(C)c(Cn2nnc3c(=O)[nH]c(C(=O)NCc4ccco4)nc32)c1,-1,-1,-28,1,/,/,/,/,/
O=C(Cc1nnc(NC(=O)c2ccccc2)s1)N/N=C/c1cccc(O)c1,-5,-21,1,-13,44,-23,/,/,/
BrC(=C\c1ccccc1)/C=N/Nc1nc2ccccc2[nH]1,1,9,-15,51,37,-100,-11,3,-142
CCCCCCCN1C2=NCCCN2c2ccccc21,16,31,87*,59*,/,6,41,4,16
COc1cc(/C=C2/SC(=S)N(Cc3ccccc3)C2=O)ccc1OCC(=O)O,-6,31,5,1,20,38,/,/,/
CSC1SCC2C(=O)N(C)C(C(C)C)C(=O)OCC(NC(=O)c3cnc4ccccc4n3)C(=O)NC(C)C(=O)N(C)C1C(=O)N(C)C(C(C)C)C(=O)OCC(NC(=O)c1cnc3ccccc3n1)C(=O)NC(C)C(=O)N2C (stereo not drawn),/,/,94*,80*,/,97*,85*,73*,102*
Cc1ccc2c(c1)c(N=Nc1ccc([N+](=O)[O-])cc1)c(O)n2C,-3,19,3,51,5,30,37,14,-14
CC[n+]1c(/C=C/N(C)c2ccccc2)oc2ccc(Cl)cc21,56,29,51,79*,-6,31,83*,27*,39*
O=C(Cn1cc(C(=O)c2ccco2)c2ccccc21)Nc1ccccc1F,-3,28,89*,60*,-2,-3,73*,25,13
C=CCN=C(NC#N)SC,/,24,-18,58*,29,4,15,9,9
CCC(=O)N1CC[C@H]2[C@H](CO)Nc3ccc(-c4cccc(C#N)c4)cc3[C@H]21,/,/,/,/,/,5,/,/,/

# Screens: PubChem, several laboratories
